Most compounds without a hit are left out; they make up all but 2.4% or so of the library.
CHO-K1 Ca antag = M1 antagonist counterscreen hit in parental CHO-K1 cells; ATP-induced calcium, Fluo-8 fluorescence; inhibition, % at 3 µM; hit rate 0.6% among 360,000; AID 602250;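 active = inhibition above a per-plate cutoff, the plate's mean sample inhibition plus 3 SD, cut at about 24% in these data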;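 also: 0% = DMSO plus EC80 ATP and 100% = DMSO alone without ATP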
M1 PAM parental = M1 PAM counterscreen hit in parental CHO-K1 cells; ATP EC20, Fluo-8 calcium fluorescence; 0% at ATP EC20, 100% at ATP max; activation, % at 3 µM; hit rate 0.02% among 360,000; AID 602247;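 active = activation above the run cutoff, the mean activation of all test compounds plus 3 SD, cut at about 40% in these data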;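 also: peak over basal fluorescence ratio in a 140 s read after ATP addition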
CHRM1 antagonist = human CHRM1 antagonism. P11229. hit rate 1.3% among 360,000. inhibition, % at 3 µM. CHO-K1 hM1, Fluo-8 calcium fluorescence, ACh EC80 antagonist;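 active = percent inhibition above its own plate's cutoff, namely the mean of that plate's compound wells plus 3 SD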;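 also: peak over basal fluorescence ratio during 140 s after agonist addition; 0% = ACh EC80 plus DMSO and 100% = DMSO alone without agonist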
Target sequence (P11229 whole entry, looked up): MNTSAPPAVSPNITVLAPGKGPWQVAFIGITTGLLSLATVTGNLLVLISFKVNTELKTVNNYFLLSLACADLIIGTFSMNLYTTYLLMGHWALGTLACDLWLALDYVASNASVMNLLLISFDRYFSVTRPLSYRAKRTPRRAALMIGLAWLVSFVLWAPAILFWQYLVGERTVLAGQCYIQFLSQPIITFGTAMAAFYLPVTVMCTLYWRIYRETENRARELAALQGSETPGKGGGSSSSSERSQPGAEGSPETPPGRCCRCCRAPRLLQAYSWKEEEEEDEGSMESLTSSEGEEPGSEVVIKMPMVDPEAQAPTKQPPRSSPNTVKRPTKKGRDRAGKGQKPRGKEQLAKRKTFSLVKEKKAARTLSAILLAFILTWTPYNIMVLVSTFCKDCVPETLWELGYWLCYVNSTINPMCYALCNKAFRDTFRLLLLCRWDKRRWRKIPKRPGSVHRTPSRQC
M1 ag parental = M1 agonist counterscreen hit in parental CHO-K1 cells; Fluo-8 calcium fluorescence; scaled to maximal ATP response, vehicle zero; activation, % at 3 µM; hit rate 0.48% among 360,000; AID 602248; in the data active = activation above about 15%;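 also: untransfected CHO-K1 host cells lacking M1 receptor as counterscreen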
CHRM1 agonist = agonists of human M1 muscarinic receptor. P11229. CHO-K1 hM1, Fluo-8 calcium fluorescence, agonist mode; 0% DMSO, 100% acetylcholine EC100. activation, % at 3 µM. hit rate 0.33% among 360,000. AID 588814;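 active = activation above the run's mean compound activation plus 3 SD, cut at about 16% in these data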;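 also: peak over basal fluorescence ratio within a 140 s kinetic read after compound addition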
M1 PAM = potentiates human M1 receptor response to acetylcholine; P11229; CHO-K1 hM1, Fluo-8 calcium fluorescence, ACh EC20; 0% = ACh EC20, 100% = maximal ACh; activation, % at 3 µM; hit rate 0.088% among 360,000; AID 588819; in the data active = activation above about 19%, passing the limit was not always enough
Active calls of the source: *.

SMILES	CHO-K1 Ca antag	M1 PAM parental	CHRM1 antagonist	M1 ag parental	CHRM1 agonist	M1 PAM
O=C(CNC(=O)c1ccc(Cl)cc1Cl)OCC(=O)N1CCCC1=O	2	8	-2	2	-3	4
COc1ccc(S(=O)(=O)c2nnn(-c3cccc(Cl)c3)c2N)cc1	25*	-16	2	2	11	-4
CC1(c2ccc(Cl)cc2)NC(=O)N(CC(=O)N2CCc3ccccc32)C1=O (stereo not drawn)	-6	8	9	19*	39*	2
Cc1ccc(C(=O)OCC(=O)N(CC(C)C)c2c(N)n(Cc3ccccc3)c(=O)[nH]c2=O)s1	-16	21	-22	0	-2	12
O/N=C(\CN1CCCCC1)c1ccccc1	-11	13	14	1	-9	-6
Cc1cc(NC(=O)Nc2ccc(Cl)c(Cl)c2)no1	13	-14	9	7	3	-1
COc1ccc(S(=O)(=O)N2CCCCC2)cc1	27*	-5	-1	0	-4	10
Cc1cc2nnc(SC(C)C#N)n2c2ccccc12 (stereo not drawn)	-4	7	-3	0	-4	5
CC(CCc1ccccc1)NC(=O)c1cccs1 (stereo not drawn)	29*	-18	-38	0	11	23
CCOc1ccccc1NC(=O)c1ccc(NC(=O)C2CCCO2)cc1 (stereo not drawn)	-5	-7	5	1	-7	-4
O=C1NC[C@H](c2ccccc2)OC(=O)[C@H](Cc2ccc(F)cc2)C/C=C\C[C@H]1CC(=O)N(CCO)Cc1ccccc1	6	-7	42*	8	1	-21
C[C@]12CCC(O)CC1CCC1C2CC[C@]2(C)C(c3cc(C(F)(F)F)n[nH]3)CCC12 (stereo partly drawn)	4	-1	-9	0	-4	9
O=C1c2cc(Cl)ccc2-c2c(O)cc(Cl)cc21	-3	12	36*	8	8	-15
CCCCNC(=O)N1CCc2[nH]c3ccccc3c2C1	5	-11	-13	2	19*	8
CCN1CCN(C(=O)c2cc3cc(F)ccc3[nH]2)CC1	34*	-29	-9	0	-6	9
O=C(NCC(O)c1ccc([N+](=O)[O-])cc1)C1=COCCO1 (stereo not drawn)	-7	11	-2	0	-1	10
COc1cc2c(cc1OC)CN(c1nc(CN3CCCCC3)nc3sc4c(c13)CCCC4)CC2	-3	25	8	20*	-11	-4
O=C(CN1CCc2cc3c(cc2C1)OCCCO3)Nc1ccc(S(=O)(=O)N2CCCC2)cc1	-15	15	50*	3	-3	-22
CC(C)c1ccc(NC(=O)C2(C)Cc3c(-c4ccc5c(c4)OCO5)ccnc3O2)cc1 (stereo not drawn)	-13	-2	-12	0	-5	1
CC1CCCCN1CCCNC(=O)C1CCN(c2nc3ccccc3o2)CC1 (stereo not drawn)	-4	15	78*	0	-10	-28
CC[C@H](C)[C@H]1CNC(=S)N1CC1CCN(CCCCc2ccccc2)CC1	-5	1	71*	1	-11	-31
CCC(=O)c1ccc(OCC(=O)Nc2nc(-c3cccnc3)cs2)cc1	12	-4	27*	8	-1	-10
Cc1ccc(N2C(=O)c3ccccc3NC2(C(=O)O)c2ccccc2)cc1Cl (stereo not drawn)	5	-3	7	4	-5	-5
CC(C)OC(=O)c1cccc(-c2ccc(C=O)o2)c1	10	-11	11	0	-3	-2
CC#CC[N+](C)(C)CCCCCCCCCCCC	-8	16	41*	1	-10	-27
CCC(=O)N1CCC1(C)C(=O)NCc1ccccc1SC (stereo not drawn)	-8	21	-18	0	-1	13
